# Assay results taken from the supplement of paper PMC6555819.
# Test system: PPARg:RXRa DBDmut IVT, anti-RXR (DBD mutation: RXRa K156A/R161A, NR concentration 270 nM, RXRa partner concentration 90 nM)
# Assay: PBM binding z-score (relative to random genomic background probes); higher = stronger binding; sequences stand for … in GC…GCGATTGACAGCGTAGAATGAAGG
# How it was run: (§1)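 Ligand-free nuclear receptor dimers were applied to custom Agilent 4×180K protein-binding microarrays whose double-stranded probes carried direct-repeat seeds, single-nucleotide variants, half-site ablations and random human genomic background sequences in 34-nt variable regions. Incubation lasted 1 h. Binding z-scores were computed against the random background probes from regression-normalized fluorescence.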
row,Sequence,PBM binding z-score
1,TAGACTAGGTCATTCAGGGGCCAGTATAGAAAGC,6.24
2,TGTGCTAGGTCAGTTGGTCAGCTAACGAGCTGCC,1.29
3,TTACCACGGTGAAGGTCGTTGATCCCTCTGTAGA,0.157
4,TTACCAAGGTGAGCTGAGGTCGTTCATCCAACTC,1.05
5,ATCGGAAGGTCGACGAGGTGAGTATACACCGTTT,-0.35
6,CCAGACAGGTGAAAGGTAACTTAGTCTGGTACGC,2.21
7,AGTCAAAGTTCAGGGCGAGGTAACGTAAAGCACG,0.0616
8,TCTGGTTGGTCACGGAGGTCACACACGACGGGTA,1.74
9,TTACCAAGGTTAAGGTCGTTGATCCCTCTGTAGA,0.95
10,CCTCGGAGGACAAGAGGAGGTCAGAGCTGCCAGA,-0.0535
11,GCTTACGGGTCAAAGGATATAGCATGAATAGAAT,4.24
12,CGTCCAAGGTAAAAGGTCAGTGAAGAGATGACGG,0.99
13,CGTCCAAGGTCAGGGTCAGTGAAAGAGACTCGAA,2.17
14,ATCTCTAGGTAAAGTTCGGTGAAAGATCGATAGA,2.6
15,CAAACTAGGTCGAGGTCAAAGTCGGTTTGTGCCA,6.55
16,CCTAACGGGTCACGAGGTTATAGCACGACGAGCG,3.39
17,CAAACTAGGTCACGAAAGGCCAAAGTCGAATGAC,8.35
18,CGTGCAAGGTCAATGCTAGGTCAGTGAAAGCATT,3.32
19,CCTACTGGGCCATTCAGAGGTCATTGAGCATATG,4
20,ATACCAAGGTGATGGTGAGGTCGTTGATACTAAC,0.223

row,Sequence,PBM binding z-score
1,CCTTACGGGTCACGAGGTTACAGCACGACGAGCG,4.58
2,GATACAGGGTCAGCTAGAGGCCAGAGTATGGAAA,1.03
3,TGAATGAGGTTAAAGATCAGGGACCGTGGCGTCG,1.93
4,CAAACTTGGTCACGAAAGGTCAAAGTCGAATGAC,2.71
5,GGAACGAGGGCAAAGTTGATTGCATCTGTCGACG,4.27
6,CCTCGGAGGACAGAAGGTCAGAGCGGTCCGCTTT,0.0292
7,CAGCCTCGGTCAGGGCCAGTATAGGAGGAACGTT,-0.887
8,TCGAGTAGGTTAGTCGAGGCATTCAGCCAACATA,1.97
9,CGTCCAATGTCATAGGAGGTCAGTGAAGACAGAT,0.186
10,GCTGCTTGGTCAGGTTGGTCAGCTAACGGGTACG,-0.165
11,GCAGACAGGTGAAGCGCAGGTAACTCAGGGTGGC,0.302
12,GCTAGCAGGCCATTTGGGTCCCTCAATGACGGGC,-0.0266
13,ATCTCTAGGTTACCAAGTTCAGTGAATGCCGAAC,4.8
14,CGTCCAAGGTCAATGCTAAGTCAGTGAAAGCATT,2.98
15,ATCGAAAGGTCTAGGTGAGTATAGAGAAAGGGAA,0.689
16,CATACAGGGTCAGCTTGGCCAGAGTAGGGACGGC,1.04
17,CCTACTGGGCTACGAAAGGTCATTGATTCAGTGA,3.98
18,ATATGTAGGTTGCATCCGGGTCATTCAGGCTATG,4.33
19,TAGCCTAGGTCATTCAAGGGCCAGTATAGAAAGC,1.4
20,AGAATGAGGATACCAAAGATCAGGGAAACGCTTG,0.148

# Test system: PPARg:RXRa IVT, anti-PPARg (NR concentration 270 nM, RXRa partner concentration 90 nM)
# Assay: as above
# How it was run: as §1
row,Sequence,PBM binding z-score
1,TAGACTAGGTCATTCAGGGGCCAGTATAGAAAGC,6.36
2,TGTGCTAGGTCAGTTGGTCAGCTAACGAGCTGCC,3.02
3,TTACCACGGTGAAGGTCGTTGATCCCTCTGTAGA,1.1
4,TTACCAAGGTGAGCTGAGGTCGTTCATCCAACTC,2.17
5,ATCGGAAGGTCGACGAGGTGAGTATACACCGTTT,0.996
6,CCAGACAGGTGAAAGGTAACTTAGTCTGGTACGC,2.75
7,AGTCAAAGTTCAGGGCGAGGTAACGTAAAGCACG,2.24
8,TCTGGTTGGTCACGGAGGTCACACACGACGGGTA,3.7
9,TTACCAAGGTTAAGGTCGTTGATCCCTCTGTAGA,2.15
10,CCTCGGAGGACAAGAGGAGGTCAGAGCTGCCAGA,0.408
11,GCTTACGGGTCAAAGGATATAGCATGAATAGAAT,4.01
12,CGTCCAAGGTAAAAGGTCAGTGAAGAGATGACGG,3.62
13,CGTCCAAGGTCAGGGTCAGTGAAAGAGACTCGAA,3.09
14,ATCTCTAGGTAAAGTTCGGTGAAAGATCGATAGA,2.15
15,CAAACTAGGTCGAGGTCAAAGTCGGTTTGTGCCA,6.77
16,CCTAACGGGTCACGAGGTTATAGCACGACGAGCG,4.94
17,CAAACTAGGTCACGAAAGGCCAAAGTCGAATGAC,9.09
18,CGTGCAAGGTCAATGCTAGGTCAGTGAAAGCATT,4.08
19,CCTACTGGGCCATTCAGAGGTCATTGAGCATATG,4.21
20,ATACCAAGGTGATGGTGAGGTCGTTGATACTAAC,1.12

row,Sequence,PBM binding z-score
1,CCTTACGGGTCACGAGGTTACAGCACGACGAGCG,5.66
2,GATACAGGGTCAGCTAGAGGCCAGAGTATGGAAA,2.29
3,TGAATGAGGTTAAAGATCAGGGACCGTGGCGTCG,3.65
4,CAAACTTGGTCACGAAAGGTCAAAGTCGAATGAC,4.16
5,GGAACGAGGGCAAAGTTGATTGCATCTGTCGACG,4.05
6,CCTCGGAGGACAGAAGGTCAGAGCGGTCCGCTTT,-0.0958
7,CAGCCTCGGTCAGGGCCAGTATAGGAGGAACGTT,-0.552
8,TCGAGTAGGTTAGTCGAGGCATTCAGCCAACATA,1.28
9,CGTCCAATGTCATAGGAGGTCAGTGAAGACAGAT,1.95
10,GCTGCTTGGTCAGGTTGGTCAGCTAACGGGTACG,0.0885
11,GCAGACAGGTGAAGCGCAGGTAACTCAGGGTGGC,0.226
12,GCTAGCAGGCCATTTGGGTCCCTCAATGACGGGC,-0.343
13,ATCTCTAGGTTACCAAGTTCAGTGAATGCCGAAC,4.07
14,CGTCCAAGGTCAATGCTAAGTCAGTGAAAGCATT,3.34
15,ATCGAAAGGTCTAGGTGAGTATAGAGAAAGGGAA,1.37
16,CATACAGGGTCAGCTTGGCCAGAGTAGGGACGGC,2.5
17,CCTACTGGGCTACGAAAGGTCATTGATTCAGTGA,3.65
18,ATATGTAGGTTGCATCCGGGTCATTCAGGCTATG,3.93
19,TAGCCTAGGTCATTCAAGGGCCAGTATAGAAAGC,2.93
20,AGAATGAGGATACCAAAGATCAGGGAAACGCTTG,0.0598
